Results filed as inconclusive are left out. The source made the active and inactive calls. The calls were made as follows, unless noted: active = hit-call score of the fitted dose curve at least 0.9, where 1 is the maximum; inconclusive = response in the unintended direction; inactive = score below 0.9.
Key:
[1] = CLD_ACTIN_6hr: CellzDirect (CLD) Gene Expression Assay for Baseline Control (Actin) at 6 hours (AID 2283676);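 also: active means increased actin mRNA relative to DMSO vehicle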
Outline: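 Primary human hepatocytes dosed with fresh chemical solutions (vehicle 0.2% DMSO), harvested at 6 h. Actin mRNA quantified by quantitative nuclease protection assay with chemiluminescent read-out, as background control relative to DMSO.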

[2] = CCTE_Padilla_ZF_144hpf_TERATOSCORE: (Legacy) CCTE's 144 Hour Post-fertilization zebrafish Assay Teratoscore, Padilla Lab (AID 2283679; active = hit-call score of the fitted dose curve at least 0.9, where 1 is the maximum; inactive = score below 0.9;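 as to AC50: zebrafish embryos with chorions exposed by immersion from 6-8 hpf to 5 dpf with daily renewal; teratogenicity score from eye scoring of death hatching and malformations at 144 hpf; higher score means more developmental defects relative to DMSO baseline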)
Outline: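 Larvae scored by eye at 144 hpf for death, hatching and malformations after a day in clean Hanks'. Before that, daily-renewed exposure at 80 uM (0.4% DMSO, 26C) from roughly 6-8 hpf through 5 dpf, 4 embryos per chemical.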

[3] = read-out: Cytochrome P450 3A4 (Homo sapiens) (UniProt P08684); assay: CLD_CYP3A4_6hr: CellzDirect (CLD) Gene Expression Assay for xenobiotic metabolism (CYP3A4) at 6 hours (AID 2283680)
Outline: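 Primary human hepatocytes (two donor preparations) dosed; CYP3A4 mRNA harvested at 6 h and quantified by qNPA chemiluminescence. Gain of signal fitted against 0.2% DMSO vehicle; cytotoxicity flagged by phase-contrast morphology.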

[4] = read-out: xenobiotic metabolism (CYP1A2), CYP1A2 (gene 1544); assay: CLD_CYP1A2_24hr: CellzDirect (CLD) Gene Expression Assay for xenobiotic metabolism (CYP1A2) at 24 hours (AID 2283683)
Outline: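 Primary human hepatocytes from two donor preparations dosed daily with multiple concentrations of chemical, 0.2% DMSO vehicle. CYP1A2 mRNA at 24 h quantified by qNPA chemiluminescence; gain of signal analyzed relative to DMSO. Cytotoxicity flagged by phase-contrast morphology.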

[5] = read-out: ABC Transporter (ABCB1), ABCB1 (gene 5243); assay: CLD_ABCB1_24hr: CellzDirect (CLD) Gene Expression Assay for ABC Transporter (ABCB1) at 24 hours (AID 2283684)
Outline: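 Primary human hepatocytes, two donor preparations, dosed daily with fresh solutions; vehicle 0.2% DMSO; harvested at 24 h. ABCB1 mRNA measured by quantitative nuclease protection assay (chemiluminescence); morphology-based cytotoxicity annotated.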

[6] = read-out: Broad substrate specificity ATP-binding cassette transporter ABCG2 (Homo sapiens) (UniProt Q9UNQ0); assay: CLD_ABCG2_24hr: CellzDirect (CLD) Gene Expression Assay for ABC Transporter (ABCG2) at 24 hours (AID 2283685);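 as to AC50: AC50 is for induction meaning signal gain over DMSO vehicle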
Outline: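 Primary human hepatocytes were dosed daily with ToxCast chemicals at multiple concentrations (vehicle 0.2% DMSO). ABCG2 mRNA was measured at 24 h by qNPA chemiluminescence; induction was scored as gain of signal versus DMSO.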

[7] = read-out: Cytochrome P450 3A4 (Homo sapiens) (UniProt P08684); assay: CLD_CYP3A4_24hr: CellzDirect (CLD) Gene Expression Assay for xenobiotic metabolism (CYP3A4) at 24 hours (AID 2283689)
Outline: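 Primary human hepatocytes from two donors dosed daily with fresh compound for two days, 0.2% DMSO vehicle. CYP3A4 mRNA at 24 hr by qNPA chemiluminescence; gain-of-signal fit versus DMSO, cytotoxicity flagged by morphology.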

[8] = read-out: organic anion transporter (SLCO1B1), SLCO1B1 (gene 10599); assay: CLD_SLCO1B1_24hr: CellzDirect (CLD) Gene Expression Assay for organic anion transporter (SLCO1B1) at 24 hours (AID 2283690)
Outline: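 Primary human hepatocytes (two donor preparations) dosed daily for two days with chemicals at multiple concentrations, 0.2% DMSO vehicle. SLCO1B1 mRNA at 24 h measured by qNPA chemiluminescence; induction fitted relative to DMSO.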

[9] = read-out: alkyl and aryl transferase (GSTA2), GSTA2 (gene 2939); assay: CLD_GSTA2_24hr: CellzDirect (CLD) Gene Expression Assay for alkyl and aryl transferase (GSTA2) at 24 hours (AID 2283693)
Outline: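 Primary human hepatocytes (two donor preparations) dosed daily for two days with chemicals at multiple concentrations (vehicle 0.2% DMSO); GSTA2 mRNA at 24 h measured by qNPA chemiluminescence, gain-of-signal versus DMSO.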

[10] = read-out: sulfotransferase (SULT2A), SULT2A1 (gene 6822); assay: CLD_SULT2A_24hr: CellzDirect (CLD) Gene Expression Assay for sulfotransferase (SULT2A) at 24 hours (AID 2283694);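 as to AC50: potency for increased SULT2A1 mRNA level as induction over DMSO baseline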
Outline: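 Primary human hepatocytes from two donor preparations were dosed daily with fresh solutions, vehicle 0.2% DMSO. At 24 h, lysates went to quantitative nuclease protection (qNPA) with S1 digestion and chemiluminescent readout. Cytotoxicity was annotated from phase-contrast morphology.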

[11] = read-out: glucuronosyltransferase (UGT1A1), UGT1A1 (gene 54658); assay: CLD_UGT1A1_24hr: CellzDirect (CLD) Gene Expression Assay for glucuronosyltransferase (UGT1A1) at 24 hours (AID 2283696)
Outline: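 Primary human hepatocytes from two donor preparations were dosed (0.2% DMSO vehicle) and harvested at 24 h; UGT1A1 mRNA induction was quantified by chemiluminescent qNPA, fitted as gain relative to DMSO.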

[12] = read-out: Glyceraldehyde-3-phosphate dehydrogenase (Homo sapiens) (UniProt P04406); assay: CLD_GAPDH_6hr: CellzDirect (CLD) Gene Expression Assay for Baseline Control (Glyceraldehyde 3-phosphate dehydrogenase) at 6 hours (AID 2283681);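 also: active means increased signal relative to DMSO vehicle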
Outline: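 Primary human hepatocytes from two donor preparations, dosed at multiple concentrations with 0.2% DMSO vehicle; GAPDH mRNA measured 6 h after dosing by chemiluminescent quantitative nuclease protection assay (qNPA) on denatured lysates. Serves as background control; cytotoxicity annotated by morphology.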

[13] = read-out: Cytochrome P450 2B6 (Homo sapiens) (UniProt P20813); assay: CLD_CYP2B6_24hr: CellzDirect (CLD) Gene Expression Assay for xenobiotic metabolism (CYP2B6) at 24 hours (AID 2283686)
Outline: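 Primary human hepatocytes dosed daily for two days with fresh solutions, harvested at 24 hours; mRNA induction quantified by qNPA chemiluminescence, gain of signal vs 0.2% DMSO vehicle. Cytotoxicity annotated from phase-contrast morphology.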

[14] = read-out: Cytochrome P450 2C9 (Homo sapiens) (UniProt P11712); assay: CLD_CYP2C9_24hr: CellzDirect (CLD) Gene Expression Assay for xenobiotic metabolism (CYP2C9) at 24 hours (AID 2283688)
Outline: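 Primary human hepatocytes from two donor preparations, dosed daily for two days at multiple concentrations; vehicle 0.2% DMSO. CYP2C9 mRNA induction at 24 h measured by qNPA chemiluminescence relative to DMSO; cytotoxicity annotated from morphology.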

[15] = read-out: Cytochrome P450 2B6 (Homo sapiens) (UniProt P20813); assay: CLD_CYP2B6_6hr: CellzDirect (CLD) Gene Expression Assay for xenobiotic metabolism (CYP2B6) at 6 hours (AID 2283677);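 also: actives raise CYP2B6 transcript above DMSO baseline so AC50 marks an inducer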
Outline: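 Primary human hepatocytes dosed with chemicals at multiple concentrations, vehicle 0.2% DMSO; CYP2B6 mRNA induction measured 6 h after dosing by quantitative nuclease protection assay with chemiluminescence, gain of signal fitted relative to DMSO.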

[16] = read-out: Glyceraldehyde-3-phosphate dehydrogenase (Homo sapiens) (UniProt P04406); assay: CLD_GAPDH_24hr: CellzDirect (CLD) Gene Expression Assay for Baseline Control (Glyceraldehyde 3-phosphate dehydrogenase) at 24 hours (AID 2283692)
Outline: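 Primary human hepatocytes (two donor preparations) dosed daily for two days, 0.2% DMSO vehicle; GAPDH mRNA measured at 24 h by qNPA chemiluminescence as a background control, gain-of-signal fitted against DMSO.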

[17] = read-out: Cytochrome P450 3A4 (Homo sapiens) (UniProt P08684); assay: CLD_CYP3A4_48hr: CellzDirect (CLD) Gene Expression Assay for xenobiotic metabolism (CYP3A4) at 48 hours (AID 2283698)
Outline: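 Primary human hepatocytes from two donor preparations dosed daily for two days with multiple chemical concentrations, 0.2% DMSO vehicle. CYP3A4 mRNA at 48 h by quantitative nuclease protection assay, chemiluminescence, positive fit versus DMSO; cytotoxicity flagged morphologically.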

[18] = read-out: ABC Transporter (ABCB1), ABCB1 (gene 5243); assay: CLD_ABCB1_48hr: CellzDirect (CLD) Gene Expression Assay for ABC Transporter (ABCB1) at 48 hours (AID 2283695);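 as to AC50: potency for induction meaning increase of mRNA over DMSO vehicle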
Outline: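 Primary human hepatocytes from two donor preparations dosed daily on two consecutive days with 0.2% DMSO vehicle. Harvest at 48 h. ABCB1 mRNA quantified by qNPA with chemiluminescence and fitted for gain of signal versus DMSO.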

[19] = read-out: Cytochrome P450 2C19 (Homo sapiens) (UniProt P33261); assay: CLD_CYP2C19_24hr: CellzDirect (CLD) Gene Expression Assay for xenobiotic metabolism (CYP2C19) at 24 hours (AID 2283687);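 also: activity means mRNA induction above DMSO vehicle baseline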
Outline: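 Primary human hepatocytes (two donor preparations) dosed daily with fresh test chemical in 0.2% DMSO vehicle; CYP2C19 mRNA induction measured at 24 h by quantitative nuclease protection assay with chemiluminescence, fitted for gain of signal versus DMSO.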

Measured: AC50

Chain of Cytochrome P450 3A4 (Homo sapiens) (P08684 whole entry, looked up): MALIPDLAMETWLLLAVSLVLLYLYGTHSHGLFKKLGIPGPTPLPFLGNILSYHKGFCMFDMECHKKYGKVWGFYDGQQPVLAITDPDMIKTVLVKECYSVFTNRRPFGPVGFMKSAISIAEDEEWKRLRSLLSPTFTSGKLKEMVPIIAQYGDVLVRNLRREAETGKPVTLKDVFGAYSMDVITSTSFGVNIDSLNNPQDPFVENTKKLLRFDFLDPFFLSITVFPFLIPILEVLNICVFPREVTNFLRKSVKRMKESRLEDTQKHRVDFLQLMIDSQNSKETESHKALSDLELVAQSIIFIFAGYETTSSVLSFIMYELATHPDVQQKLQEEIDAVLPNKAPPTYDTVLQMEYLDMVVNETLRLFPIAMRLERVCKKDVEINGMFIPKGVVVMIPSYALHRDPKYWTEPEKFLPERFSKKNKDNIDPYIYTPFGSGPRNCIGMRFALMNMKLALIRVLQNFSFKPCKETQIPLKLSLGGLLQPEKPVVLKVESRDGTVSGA
Chain of Broad substrate specificity ATP-binding cassette transporter ABCG2 (Homo sapiens) (Q9UNQ0 whole entry, looked up): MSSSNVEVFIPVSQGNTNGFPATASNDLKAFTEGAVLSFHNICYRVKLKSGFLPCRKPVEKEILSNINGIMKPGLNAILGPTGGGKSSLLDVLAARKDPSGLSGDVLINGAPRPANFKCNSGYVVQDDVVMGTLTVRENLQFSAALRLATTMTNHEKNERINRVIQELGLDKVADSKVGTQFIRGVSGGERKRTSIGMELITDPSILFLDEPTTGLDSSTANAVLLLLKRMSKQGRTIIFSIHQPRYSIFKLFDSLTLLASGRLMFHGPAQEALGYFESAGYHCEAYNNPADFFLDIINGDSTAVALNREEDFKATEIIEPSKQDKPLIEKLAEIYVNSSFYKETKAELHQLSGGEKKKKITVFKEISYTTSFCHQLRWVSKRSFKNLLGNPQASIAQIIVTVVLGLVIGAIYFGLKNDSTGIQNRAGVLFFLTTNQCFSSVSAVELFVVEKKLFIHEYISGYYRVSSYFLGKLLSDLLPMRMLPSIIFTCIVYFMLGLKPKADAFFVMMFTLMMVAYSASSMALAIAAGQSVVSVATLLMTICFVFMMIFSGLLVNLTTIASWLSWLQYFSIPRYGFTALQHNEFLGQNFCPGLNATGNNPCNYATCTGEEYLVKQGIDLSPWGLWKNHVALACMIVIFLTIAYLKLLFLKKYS
Chain of Glyceraldehyde-3-phosphate dehydrogenase (Homo sapiens) (P04406 whole entry, looked up): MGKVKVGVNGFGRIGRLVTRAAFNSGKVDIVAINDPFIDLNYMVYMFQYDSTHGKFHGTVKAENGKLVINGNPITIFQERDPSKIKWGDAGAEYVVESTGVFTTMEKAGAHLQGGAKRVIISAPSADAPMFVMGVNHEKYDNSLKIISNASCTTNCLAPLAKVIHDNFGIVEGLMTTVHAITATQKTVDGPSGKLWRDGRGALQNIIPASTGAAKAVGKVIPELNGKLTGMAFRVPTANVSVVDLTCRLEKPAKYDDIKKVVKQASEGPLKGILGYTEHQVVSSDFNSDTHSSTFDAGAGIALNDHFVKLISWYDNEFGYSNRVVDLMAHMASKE
Chain of Cytochrome P450 2C19 (Homo sapiens) (P33261 whole entry, looked up): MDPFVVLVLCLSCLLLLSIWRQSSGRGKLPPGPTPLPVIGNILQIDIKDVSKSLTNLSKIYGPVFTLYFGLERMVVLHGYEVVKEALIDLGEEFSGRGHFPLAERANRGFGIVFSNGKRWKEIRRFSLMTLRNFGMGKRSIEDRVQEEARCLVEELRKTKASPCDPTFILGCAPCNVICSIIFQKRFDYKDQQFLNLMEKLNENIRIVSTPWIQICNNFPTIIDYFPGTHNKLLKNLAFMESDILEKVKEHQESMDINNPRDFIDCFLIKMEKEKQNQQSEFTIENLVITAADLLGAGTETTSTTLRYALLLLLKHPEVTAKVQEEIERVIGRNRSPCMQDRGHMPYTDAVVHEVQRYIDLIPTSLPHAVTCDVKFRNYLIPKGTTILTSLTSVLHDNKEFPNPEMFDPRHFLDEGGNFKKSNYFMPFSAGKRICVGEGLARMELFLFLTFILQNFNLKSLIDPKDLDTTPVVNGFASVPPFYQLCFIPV

CCOP(=S)(OCC)SCCSCC
active: [4] 6.62 µM | [7] 20 µM | [11] 24.6 µM
inactive: [1] | [2] | [3] | [5] | [6] | [8] | [9] | [10]

CSC1=N[C@@](C)(c2ccccc2)C(=O)N1Nc1ccccc1
active: [2] 3.03 µM | [4] 3.97 µM
not listed: [1] | [11] | [15] | [16] | [17] | [18] | [19]
inactive: all other assays above

CCc1cccc(CC)c1N(COC)C(=O)CCl
active: [15] 2.58 µM | [2] 35.4 µM | [3] 1.93 µM | [7] 15.7 µM
not listed: [1] | [11] | [13] | [17] | [18] | [19]
inactive: all other assays above

CN1COCN(Cc2cnc(Cl)s2)C1=N[N+](=O)[O-]
inactive: [2] | [4] | [13] | [14] | [7] | [8] | [10] | [11] | [17]

CNC(=O)ON=C(C)SC
active: [2] 73.3 µM
inactive: [12] | [4] | [5] | [6] | [7] | [8] | [16] | [9] | [18]

CCC(=O)Nc1ccc(Cl)c(Cl)c1
inactive: [7] | [10]
active: [2] 61.3 µM | [4] 3.95 µM

COc1ccc(C(=CC(=O)N2CCOCC2)c2ccc(Cl)cc2)cc1OC
inactive: [5] | [6] | [14] | [8] | [16] | [9] | [10] | [11]
active: [2] 23.6 µM | [3] 2.29 µM | [7] 2.09 µM | [18] 31 µM

CN(C)C(=O)Nc1cccc(C(F)(F)F)c1
active: [4] 3.66 µM | [7] 20 µM
inactive: [2] | [3] | [5] | [6] | [14] | [8] | [9] | [18] | [11]

COP(=O)(OC)SCn1c(=O)oc2cc(Cl)cnc21
inactive: [4] | [5] | [6] | [7] | [9] | [10] | [18] | [11]
active: [2] 51.1 µM

CC(Oc1cccc(Cl)c1)C(=O)O (stereo unspecified)
inactive: [2] | [12] | [4] | [5] | [16] | [10] | [18]

COP(=O)(OC)C(O)C(Cl)(Cl)Cl (stereo unspecified)
active: [2] 168 µM
inactive: [12] | [5] | [6] | [8] | [9]

CCCCOC(=O)c1ccccc1C(=O)O
inactive: [2] | [3] | [12] | [4] | [5] | [6] | [16] | [9]

Cc1cc(C2CC2)nc(Nc2ccccc2)n1
active: [2] 15.3 µM | [4] 4.15 µM
inactive: [3]

COP(=O)(NC(C)=O)SC (stereo unspecified)
inactive: [2] | [3] | [12] | [4] | [5] | [7] | [8] | [16]

C=C(C)[C@H]1Cc2c(ccc3c2O[C@@H]2COc4cc(OC)c(OC)cc4[C@@H]2C3=O)O1
inactive: [12] | [5] | [19] | [14] | [7] | [8] | [9]
active: [2] 0.000155 µM | [6] 6.65 µM | [10] 3.88 µM

CCOC(=O)CC(SP(=O)(OC)OC)C(=O)OCC (stereo unspecified)
active: [4] 2.38 µM | [7] 20 µM
inactive: [2] | [5] | [6] | [14] | [8] | [9]

Nc1c(Cl)cc([N+](=O)[O-])cc1Cl
active: [2] 76.3 µM | [4] 20 µM
inactive: [3] | [12] | [6] | [14] | [7] | [9] | [10] | [11]

CNc1cnn(-c2cccc(C(F)(F)F)c2)c(=O)c1Cl
active: [4] 5.72 µM | [7] 5.8 µM
inactive: [2] | [3] | [5] | [10] | [11]

FC(F)C(F)(F)OCC(Cn1cncn1)c1ccc(Cl)cc1Cl (stereo unspecified)
inactive: [5] | [6] | [9] | [10] | [18]
active: [2] 57.8 µM | [4] 1.46 µM | [7] 0.949 µM

COP(=O)(OC)OC(Br)C(Cl)(Cl)Br (stereo unspecified)
inactive: [12] | [4] | [5] | [9]
active: [2] 16.7 µM

Source: PubChem BioAssay (EPA / NIEHS)
